CYP2C9 activ – CYP2C9 (human) activation; 1.4% of 96,000 active; recombinant CYP2C9, luciferin-H conversion, luminescence; stronger effect = higher value; factor 1 = untreated enzyme, 0 = blocked; activation factor at 5 µM; AID 1024;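 active = activation factor of 2 or more for CYP2C9 at a 5 µM dose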;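 also: 0 = sulfaphenazole-blocked wells and 1 = vehicle-only wells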
Target sequence (P11712 whole entry, looked up): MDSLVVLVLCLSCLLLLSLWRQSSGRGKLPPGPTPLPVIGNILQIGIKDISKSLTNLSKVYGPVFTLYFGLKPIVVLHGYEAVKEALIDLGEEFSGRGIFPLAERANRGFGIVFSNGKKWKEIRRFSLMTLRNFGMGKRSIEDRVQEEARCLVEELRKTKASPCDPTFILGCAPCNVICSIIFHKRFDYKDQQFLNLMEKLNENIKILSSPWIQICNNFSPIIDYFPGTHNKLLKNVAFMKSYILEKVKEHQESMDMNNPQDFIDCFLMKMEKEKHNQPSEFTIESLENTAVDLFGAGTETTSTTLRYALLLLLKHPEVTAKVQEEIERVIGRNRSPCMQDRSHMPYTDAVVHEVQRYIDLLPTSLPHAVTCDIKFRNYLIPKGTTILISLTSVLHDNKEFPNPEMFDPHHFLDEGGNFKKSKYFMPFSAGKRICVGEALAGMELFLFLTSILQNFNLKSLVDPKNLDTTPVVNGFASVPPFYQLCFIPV
CYP2C9 inhib – inhibitors of human CYP2C9. P11712. CYP2C9 Supersomes, luciferin-H conversion, luminescence. inhibition, % at 5 µM. 20% of 96,000 active. AID 777;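 active = blocking of liver enzyme CYP2C9 beyond about 50% at 5 µM, limit read from the data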
Cav32 inh – human Cav3.2 channel inhibition, primary screen. Cav3.2-expressing cells, Fluo-4 calcium fluorescence FDSS; stronger effect = lower value. B-score at 10 µM. AID 449739. 4% of 100,000 active. O95180;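 active = single-dose well whose peak fluorescence ratio is a statistical outlier from its plate by either plate-standardised score or position-corrected B-score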
CYP2C19 inhib – blocks human cytochrome P450 2C19; CYP2C19 Supersomes, luciferin-H EGE luminescence, 30 min; 21% of 96,000 active; inhibition, % at 5 µM;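 active = CYP2C19 inhibition above a set limit at 5 µM in the primary screen, cut at about 50% in these data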;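 also: plate controls were negative control wells for no effect and 2.5 mM tranylcypromine positive control for full effect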
CYP2C19 activ – cytochrome P450 2C19 (human) activation. P33261. recombinant CYP2C19, luciferin-H EGE luminescence; stronger effect = higher value; 0 = fully inhibited enzyme, 1 = untreated enzyme. activation factor at 5 µM. 96,000 tested, under 10 active. AID 1025;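 active = activation factor of at least 2 at 5 µM in the primary screen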;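 also: 0 = wells with 2.5 mM tranylcypromine and 1 = vehicle-only wells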
Active calls of the source: *; . = no result shown. Hits are enriched below; roughly 27% of the tested compounds scored in any of these assays.

SMILES | CYP2C9 activ | CYP2C9 inhib | Cav32 inh | CYP2C19 inhib | CYP2C19 activ
O=C(N/N=C/c1ccncc1)c1cc2c(ccc3ccccc32)o1 | 0.6 | 45 | . | -6 | 1.1
Cc1ccc2cc(C#N)c(SCC(=O)NCc3ccco3)nc2c1 | 0.2 | 75* | 0.38 | 11 | 0.9
C=CCNC(=O)c1ccc(CNS(=O)(=O)c2ccc(NC(C)=O)cc2)cc1 | 0.4 | 57* | 0.077 | 9 | 0.9
N#Cc1ccc(NC(=O)c2sc3cc(C(F)(F)F)cnc3c2-c2cccs2)cc1 | 0.4 | 62* | -0.14 | -10 | 1.1
CCCS(=O)(=O)N1CCC(C(=O)NCC2CCCO2)CC1 (stereo not given) | 1 | -4 | 0.062 | -4 | 1
COc1ccc(OC)c(S(=O)(=O)NCCc2ccccc2)c1 | 0.3 | 69* | -2.6 | 87* | 0.1
Cc1cccc(N2CCN(C(=O)CN3CCOc4ccccc43)CC2C)c1 (stereo not given) | 0.5 | 54* | 0.075 | 94* | 0.1
O=C(NC1CCCC1)c1ccc2nc(-c3ccco3)c(-c3ccco3)nc2c1 | 0.4 | 59* | . | 22 | 0.8
O=C(CN1C(=O)c2cccc3cccc1c23)N1CCN(Cc2ccc3c(c2)OCO3)CC1 | . | . | 0.27 | . | .
CCN(CC)S(=O)(=O)c1ccc(Cl)c(C(=O)Oc2cccc(-c3cnc4ccccc4n3)c2)c1 | 0.5 | 46 | . | 17 | 0.8
CCOC(=O)CSC(CC)C(=O)Nc1nnc(C(C)C)s1 (stereo not given) | . | . | -1.3 | . | .
COc1ccccc1N(C(=O)CNS(=O)(=O)c1ccccc1)C(C(=O)NCc1ccco1)C(C)C (stereo not given) | 0.7 | 34 | -0.023 | 23 | 0.8
CC(C)(C)c1ccc(-c2nnc3sc(-c4ccncc4)nn23)cc1 | 0.5 | 53* | 0.059 | 58* | 0.4
CC(C)c1[nH]c(=O)c(C#N)c2c1COC(C)(C)C2 | 1.1 | -6 | 1 | 17 | 0.8
CCOc1ccc(NC(=O)CN(c2ccc(OC)cc2)S(C)(=O)=O)cc1 | 0.5 | 49 | 0.23 | 25 | 0.8
CN1CCN(C(=O)c2cc3nc(-c4ccccc4)cc(-c4ccccc4)n3n2)CC1 | 0.6 | 42 | 3.4 | 41 | 0.6
COc1cc(C)nc(OCCNC(=O)COc2ccc(Cl)cc2C)n1 | 0.5 | 46 | -0.22 | 73* | 0.3
COC(=O)c1ccc(/C=N/NC(=O)c2cccc(F)c2)cc1 | 0.9 | 7 | 0.67 | 14 | 0.9
CCOC(=O)CNc1c(N2CCN(c3ccccn3)CC2)c(=O)c1=O | 0.9 | 5 | 0.24 | 7 | 0.9
COC(=O)c1cccc(N(C(=O)c2cnccn2)C(C(=O)NC2CCCCC2)c2cn(C)nc2C)c1 (stereo not given) | 1.1 | -8 | 1.1 | 3 | 1
Cc1cccc2[nH]c3c(N4CCN(C(=O)c5ccco5)CC4)ncnc3c12 | 0.6 | 39 | 0.76 | 90* | 0.1
O=C(COc1ccc(/C=N/NS(=O)(=O)c2ccccc2)cc1)Nc1ccc(F)cc1 | 0.4 | 65* | -6* | 17 | 0.8
CCOc1ccc(C(C)=O)cc1CN1C(=O)NC2(CCCCC2C)C1=O (stereo not given) | 0.8 | 15 | 0.82 | 34 | 0.7
CC(C)c1c(C#N)c(N)nc(SCC(=O)c2cc3ccccc3oc2=O)c1C#N | 0.1 | 92* | -0.65 | 7 | 0.9
CCOc1nc(SC(C(C)=O)C(=O)Nc2ccccc2)nc(N(C)C)n1 (stereo not given) | . | . | -0.47 | . | .
SMILES | CYP2C9 activ | CYP2C9 inhib | Cav32 inh | CYP2C19 inhib | CYP2C19 activ
CCN(CC)S(=O)(=O)c1cccc(-c2nnc(SCC(N)=O)n2CCc2ccccc2)c1 | . | . | 1.6 | . | .
Cc1ccc(OCc2nnc(SCC(=O)C(C)(C)C)n2Cc2ccco2)cc1 | 0.3 | 74* | -3.7 | 20 | 0.8
COc1ccccc1OCCCn1c(C)c(C#N)c2ccccc21 | 0.2 | 78* | -2.3 | 29 | 0.7
Cc1sc2nc(CN(Cc3cccs3)C(=O)NC3CCCCC3)[nH]c(=O)c2c1C | 0 | 96* | -4.7 | 97* | 0
O=C(CSc1ccccc1Cl)N1CCC(c2nc3ccccc3s2)CC1 | 0.5 | 46 | -2.4 | 39 | 0.6
O=C(c1c(F)cccc1F)N1CCN(c2ncccn2)CC1 | 0.3 | 65* | -0.67 | 23 | 0.8
COc1ccc(CCC(=O)Nc2cc(Cl)ccc2OC)cc1 | 0.8 | 15 | -1.2 | 100* | 0
CCSc1nnc(-c2cccc(S(=O)(=O)N(C)C)c2)n1-c1cc(OC)ccc1OC | 0.2 | 84* | -0.64 | 70* | 0.3
O=C(CN(Cc1ccccc1)S(=O)(=O)c1ccccc1)N1CCOCC1 | 0.9 | 7 | 0.84 | 50 | 0.5
CCc1sc(N(C(=O)Cc2ccccc2)c2ccccc2)nc1-c1ccccc1 | 0.6 | 38 | 0.0067 | 18 | 0.8
O=C(/C=C/c1ccco1)NC(=S)NNC(=O)c1ccco1 | . | . | -2.6 | . | .
Cc1c(C(=O)OCC(=O)N2CC(C)OC(C)C2)oc2ccc(Br)cc12 (stereo not given) | 0.9 | 12 | . | 9 | 0.9
COc1ccccc1NCc1nnc(SCC(=O)N/N=C/c2ccco2)n1-c1ccc(Cl)cc1Cl | 0.8 | 22 | -1.9 | 44 | 0.6
COc1cccc(NC(=O)N2CCCC(C(=O)Nc3ccccc3OC)C2)c1 (stereo not given) | 1.6 | -60 | 1.1 | 4 | 1
Nc1nc(CSc2nc3ccccc3[nH]2)nc(N2CCOCC2)n1 | 0.7 | 28 | 0.67 | -3 | 1
Cn1nnnc1SCc1nnc(-c2ccc(Cl)cc2)o1 | 0.9 | 14 | -1.9 | 78* | 0.2
CC(C)CCNC(=O)c1nnc(Cc2ccc(Cl)cc2)o1 | 1.9 | -89 | -0.65 | 12 | 0.9
CC1(C)CC(=O)c2c(nc3ccccc3c2N)C1 | 1 | -1 | 0.0066 | 16 | 0.8
c1ccc2c(Cn3ccnc3)c[nH]c2c1 | 0.2 | 84* | 0.3 | 86* | 0.1
Cc1cccc2sc(NC(=O)CCNS(=O)(=O)c3cccs3)nc12 | 0.2 | 78* | -1.8 | 82* | 0.2
COCCOC(=O)c1[nH]c2c(c1C)C(=O)CC(c1ccc(N(C)C)cc1)C2 (stereo not given) | 0.1 | 93* | -0.23 | 88* | 0.1
COc1ccccc1S(=O)(=O)Cc1ccc(C(=O)NCCN2CCCCCC2)o1 | 1.1 | -7 | 0.8 | -17 | 1.2
CN(C(=O)c1ccncc1)c1nnc(-c2ccccn2)s1 | 0 | 99* | 1 | 81* | 0.2
Cc1onc(-c2ccccc2)c1C(=O)NCCc1ccc(Cl)cc1 | 0.7 | 26 | -0.46 | 18 | 0.8
COc1ccc(NC(=O)Cn2nnc(C(=O)NCc3cccc(OC)c3)c2N)cc1 | 1.5 | -51 | -0.99 | -4 | 1
Cc1ccc(O)c(-c2cc(-c3cccc(F)c3)n[nH]2)c1 | 0.3 | 69* | -0.31 | 33 | 0.7
CC[C@@H](C)C(N)c1cn([C@@H](CCC(=O)O)C(=O)N2CCNCC2)nn1 (stereo not given in full) | . | . | 0.17 | . | .

High-throughput results as filed in PubChem BioAssay.
